Records with an inconclusive call do not appear. Active and inactive are the calls of the source. Rule for the calls: active = hit-call score of the fitted dose curve at least 0.9, where 1 is the maximum; inconclusive = response in the unintended direction; inactive = score below 0.9.
Assay: STM_H9_OrnCyssISnorm_ratio: Stemina devTOX quickPredict H9 human embryonic stem cell (hESC)-based Assay for Ornithine (ORN):Cystine (CYSS) Ratio (AID 2283714)
Description: STM_H9_secretome utilizes undifferentiated H9 cells to measure relative changes in two metabolites, ornithine (ORN) and cystine (CYSS) in the secretome, targeting a critical drop in the ORN/CYSS ratio as a biomarker for developmental toxicity.STM_H9_OrnCyssISnorm_ratio is one of 10 components calculated in the STM_H9_secretome assay. It is the ratio value of OrnISnorm_perc to CyssISnorm_perc.Data from the assay component STM_H9_OrnCyssISnorm_ratio was analyzed at the assay endpoint STM_H9_OrnCyssISnorm_ratio in the positive analysis fitting direction relative to DMSO as the negative control and baseline of activity. Using a type of binding reporter, gain or loss-of-signal activity can be used to understand relative metabolite change.
H9 hESCs maintained in a pluripotent state were exposed to test compound for 72h with chemical replenishment with media replacement every 24h. Cell-conditioned media from the final 24-h treatment period was collected for analysis of the targeted biomarker, and cell viability of the corresponding cell layer was assessed. The chemical library was tested in blinded fashion. Each test plate included 1uM Methotrexate (MTX; Selleck Chemicals, Houston, Texas) as a positive reference, 5 nM MTX as a negative reference, 0.1% DMSO as the neutral (vehicle) control, and sample-level media blanks.H9 cell-conditioned media from the final 24-h treatment period was collected for analysis of the targeted biomarker and cell viability was measured from the corresponding cell layer. Cell viability was measured using the CellTiter-Fluor assay (Promega, Madison, Wisconsin) based on proteolytic cleavage of a substrate to fluorescent signal proportional to the number of living cells. The cell viability Relative Fluorescence Unit (RFU) was background corrected and normalized to mean RFU of the neutral control (0.1% DMSO). The collected H9-cell-conditioned media samples were processed for targeted biomarker analysis as described (Palmer et al., 2013). Briefly, spent media samples were deproteinized (40% acetonitrile) and processed for UPLC-HRMS. Data acquisition was performed using 4 separate UPLC-HRMS systems, consisting of an Agilent 1290 Infinity LC system (Agilent Technologies) interfaced with an Agilent high-resolution mass spectrometer (models G6520A, G6520B, G6530A, and G6224A). A Waters Acquity UPLC BEH Amide column (2.1mm x 50mm, 1.7lm particle size; Waters, Milford, Massachusetts) maintained at 40C was applied for separation of metabolites using a 6.5min solvent gradient with 0.1% formic acid in water and 0.1% formic acid in acetonitrile (1.0ml/min flow rate). Data were acquired using MassHunter Acquisition software (version B 04.00, Agilent Technologies). The extracted ion chromatogram (EIC) areas for ORN, CYSS, and their respective spike-in C13-standards were determined using the Agilent MassHunter Quantitative Analysis software, version B.05.00 or newer (Agilent Technologies), and data were normalized as described in Palmer et al. (2017).

SMILES	AC50	outcome
CN(C)C(=O)C1(N2CCCCC2)CCN(CC[C@@]2(c3ccc(Cl)c(Cl)c3)CN(C(=O)c3ccccc3)CCO2)CC1	8.17 µM (active)	
CC(C)(c1cc(Br)c(O)c(Br)c1)c1cc(Br)c(O)c(Br)c1		inactive
COc1ccc2cc(S(=O)(=O)N[C@H](CC(=O)N[C@H](Cc3ccc(CN4[C@H](C)CCC[C@@H]4C)cc3)C(=O)N(C)C(C)C)c3ccc4c(c3)OCO4)ccc2c1	23 µM (active)	
Cc1cn([C@H]2C[C@H](N=[N+]=[N-])[C@@H](CO)O2)c(=O)[nH]c1=O	4.02 µM (active)	
CCCCCCCCOC(=O)c1cc(O)c(O)c(O)c1	2.54 µM (active)	
COc1cc(C(=O)NC2CCN(C)CC2)ccc1Nc1ncc2c(n1)N(C1CCCC1)CC(F)(F)C(=O)N2C	0.0311 µM (active)	
O=C=NCCCCCCN=C=O		inactive
CC(C)(C)c1cc(/C=C2\SC(N)=NC2=O)cc(C(C)(C)C)c1O	3.33 µM (active)	
O=c1c(-c2ccc(O)cc2)coc2cc(O)cc(O)c12	73.7 µM (active)	
CN1C(=O)CC[C@H]1c1cccnc1		inactive
CCCCCCCCCCCC[N+](C)(C)C	4.73 µM (active)	
CCCCCCCCN(C)CCCCCCCC		inactive
CC/C(=C(/CC)c1ccc(O)cc1)c1ccc(O)cc1		inactive
CN(C[C@@H](CC[N+]12CCC(C3CCCCC3)(CC1)CC2)c1ccc(Cl)c(Cl)c1)C(=O)c1cc(C(F)(F)F)cc(C(F)(F)F)c1	14.4 µM (active)	
Cc1c2ccccc2c(C)c2c1ccc1ccccc12	5 µM (active)	
CC(=O)N1CCN(c2ccc(OC[C@H]3CO[C@](Cn4ccnc4)(c4ccc(Cl)cc4Cl)O3)cc2)CC1	2.35 µM (active)	
Clc1cc(Cl)c2c(c1)N=C1CCCCCN1C2		inactive
O=C(Nc1ccc(Cl)cc1)Nc1ccc(Cl)c(Cl)c1		inactive
CO[C@H]1/C=C/O[C@@]2(C)Oc3c(C)c(O)c4c(O)c(c(/C=N/N5CCN(C)CC5)c(O)c4c3C2=O)NC(=O)/C(C)=C\C=C\[C@H](C)[C@H](O)[C@@H](C)[C@@H](O)[C@@H](C)[C@H](OC(C)=O)[C@@H]1C	4.04 µM (active)	
CCCCOC(=O)c1ccc(O)cc1		inactive
COc1cccc([C@H](O)C2CCN(CCc3ccc(F)cc3)CC2)c1OC	10 µM (active)	
NC(=O)c1nc(-c2cccc(-c3cc(F)ccc3OCC(F)(F)C(F)(F)F)c2)n[nH]1	3.99 µM (active)	
OCCO		inactive
CN1C(=O)N(c2ccccc2Br)Cc2cnc(Nc3ccc4c(c3)OCC(CO)O4)nc21 (stereo not given)	1.18 µM (active)	
CN(C)c1ccc(C(=C2C=CC(=[N+](C)C)C=C2)c2ccc(N(C)C)cc2)cc1	0.723 µM (active)	
